D1 potentiator = potentiators of human D1 dopamine receptor. 360,000 compounds, 0.036% hits. AID 504651. HEK293 TREx D1 cells, calcium flux, dopamine EC20 potentiation. potentiation, % at 10 µM; in the data active = potentiation above about 30%
D1 agonist = agonists of human D1 dopamine receptor; 360,000 compounds, 1% hits; activation, % at 2 µM; AID 504660; HEK293 T-REx D1 cells, calcium flux, agonist mode
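Tetracycline-induced HEK293 TREx D1 cells, force-coupled to calcium signalling, were dye-loaded with a no-wash calcium kit. Compound was pin-added after a 10 s baseline. Fluorescence was read kinetically at 1 cycle/s for 180 s, with calcium rises flagged as agonism.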
D1 antag = antagonists of human D1 dopamine receptor; P21728; activity change, negative = inhibition, % at 10 µM; HEK293 TREx D1 cells, calcium flux, dopamine EC80; stronger effect = lower value; 360,000 compounds, 3.2% hits; in the data active = activity change below about -30%
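Cells carrying a force-coupled, tetracycline-inducible human D1 receptor report calcium flux. Each well gets a 10 s baseline, compound with 180 s monitoring, then an EC80 dopamine stimulus with a second 180 s kinetic read.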
TRHR ag = activates the human TRH receptor. P34981. TRHR cells, calcium flux fluo-8, FDSS agonist mode. activation, % at 2 µM. 360,000 compounds, 0.18% hits
Target sequence (P34981 whole entry, looked up): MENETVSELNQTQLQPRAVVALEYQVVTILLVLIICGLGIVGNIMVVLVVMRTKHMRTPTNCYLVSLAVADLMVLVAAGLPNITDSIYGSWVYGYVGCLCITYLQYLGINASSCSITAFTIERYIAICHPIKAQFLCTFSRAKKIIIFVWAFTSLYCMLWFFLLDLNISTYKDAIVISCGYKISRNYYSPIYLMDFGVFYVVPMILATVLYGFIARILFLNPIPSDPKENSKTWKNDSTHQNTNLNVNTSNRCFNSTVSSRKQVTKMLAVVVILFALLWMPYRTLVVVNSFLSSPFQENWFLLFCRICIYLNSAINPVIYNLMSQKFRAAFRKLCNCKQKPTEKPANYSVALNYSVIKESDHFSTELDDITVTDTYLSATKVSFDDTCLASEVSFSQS
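In this calcium-flux screen, cells bearing human TRHR are dye-loaded with fluo-8, baselined for 10 cycles, then exposed to library compounds; positive kinetic calcium responses during the agonist phase mark hits, with TRH as control.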
TRHR enhancer = TRH receptor (human) allosteric enhancement; P34981; TRHR cells, fluo-8 calcium fluorescence, EC20 TRH enhancement; enhancement, % at 2 µM; 360,000 compounds, 0.66% hits; in the data active = enhancement above about 30%
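Enhancer read-out: after compound pinning and an initial kinetic agonist-mode read, an EC20 of TRH (10 nM final) was injected and fluo-8 calcium signal (Ex 480/Em 530) followed at 1 s/cycle for 100 cycles in TRHR-expressing cells.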
USP1-UAF1 inh = USP1/UAF1 (human) deubiquitinase inhibition. O94782. Potency, µM (series often up to 57.1 µM), most hits filed as inhibitors. recombinant USP1/UAF1, Ub-Rhodamine cleavage fluorescence. 390,000 compounds, 0.23% hits; active = well fitted inhibition curve with a large enough effect; inconclusive = small, poorly fitted or top-dose-only effect; inactive = no such curve, though single readings can be large or run the other way; also: nearly all actives have a fitted effect of over 60% in size
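Step one: compound is pinned into 1nM USP1/UAF1 in HEPES pH 7.8 buffer with TCEP. Step two: 15 min room-temperature incubation. Step three: Ub-Rho (150nM final) starts cleavage, tracked by fluorescence over six one-minute reads.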
Each line names hits and unclear results; the compound was inactive in the other large screens. Rows were chosen to be rich in hits. Some 4.4% of all compounds tested hit in one or more screens of this group. Rule as the data show it, unless noted: active = activation above about 30%; inactive = the rest.

COc1ccc(C2=CC(=O)C=CC2=O)cc1	none (no result: USP1-UAF1 inh)
CCN(CC)C(=O)c1sc(NC(=O)c2c(OC)cccc2OC)c(C#N)c1C	D1 antag -30.1
CC1CCN(C(=O)CSc2nc(-c3ccc(F)cc3)cc(C(F)(F)F)n2)CC1	USP1-UAF1 inh inconclusive
CCOC(=O)N1CCN(C(=O)c2ccc3c(c2)N(Cc2ccccc2)CCS3)CC1	D1 antag -34
COc1ccc(C(=O)NC(=S)N(C)C2CCCCC2)cc1	D1 antag -45.5
COC(=O)c1ccc(OC)c(Cn2c(=O)n(-c3ccc(C)cc3)c(=O)c3c2cnn3C)c1	none
C=CCC(C(=O)NC(C)c1ccccc1)C(=O)NC(C)c1ccccc1 (configuration not stated)	D1 agonist 32.4
COc1ccc(CC(=O)NCc2nnc(SCC(=O)c3ccc(OC)cc3)n2C)cc1	none
COc1ccccc1CNc1ncc(-c2ccc(F)cc2)n1C	D1 antag -62
Cc1cc(C2CC(=O)Nc3ccccc3S2)c(C)s1 (configuration not stated)	none
CC(C)CCNC(=O)C1CCN(C(=O)c2cc3sccc3n2Cc2ccc(Cl)cc2)CC1	none
O=C(Nc1ccccc1)c1nc[nH]c1C(=O)NCc1ccccc1	none (no result: D1 antag)
Cc1ccc([N+](=O)[O-])cc1/C=N/Nc1nnnn1-c1ccccc1	D1 antag -58.6
CN(C)c1ccc(C(CNS(=O)(=O)c2ccc(F)cc2)N2CCCC2)cc1 (configuration not stated)	D1 agonist 59.0
Cc1cc(C)cc(NC(=O)Cn2c(C)cc(C)c(C#N)c2=O)c1	none
COc1cc(C)c(CN2CCC(Cc3ccccc3)CC2)cc1C	none
O=C(NC1CCCCC1)c1cc(Nc2cccc(C(F)(F)F)c2)nc2ccccc12	none
CCOc1ccc(Cl)cc1CNCCCSc1nnnn1C	none
COc1cc(C2CC(=O)Oc3c2c(=O)[nH]c2ccccc32)cc(OC)c1OC (configuration not stated)	TRHR enhancer 30.6
CCC1Sc2ccccc2N(CC(=O)NC2CC2)C1=O (configuration not stated)	D1 antag -74
OCCCCNCc1ccc(OCc2ccccc2)cc1	none
CSC(=NCc1ccco1)NC#N	D1 antag -34
N[C@H](CSCc1ccccc1)C(=O)Nc1ccc([N+](=O)[O-])cc1	D1 antag -33.4
Cc1noc(NS(=O)(=O)c2ccc(N/C=C\C(=O)c3cccc4ccccc34)cc2)c1C	D1 agonist 43
CC(C)CCN1CCN(Cc2cccn2-c2cccnc2)CC1CCO (configuration not stated)	D1 agonist 30.4
O=C(Nc1ccc(N2CCOCC2)c(Cl)c1)c1ccc2c(c1)OCCO2	none
COc1ccc(NC(=O)c2oc3ccccc3c2NC(=O)Cc2cccs2)cc1	none
CN(CC(=O)Nc1ccc([N+](=O)[O-])cc1Br)Cc1c(F)cccc1Cl	D1 antag -32.5
O=C1C=C(Nc2ccccc2)c2ccccc2C1=O	USP1-UAF1 inh 12.6µM
Fc1ccc(CSc2ncnc3scc(-c4ccccc4)c23)cc1	D1 agonist 35.1
CCOc1ccc(N(CC(=O)Nc2cccc(Cl)c2)S(=O)(=O)c2c(C)noc2C)cc1	D1 antag -36
Cc1ccc(-n2ncc(C(=O)NC3CCCCC3)c2C2CCN(C(=O)OC(C)(C)C)CC2)cc1	USP1-UAF1 inh inconclusive

Bioassay records deposited in PubChem BioAssay by National Center for Advancing Translational Sciences (NCATS).
